The source of these data is PubChem BioAssay AID652105 (National Center for Advancing Translational Sciences (NCATS), 2013).

Hit rate of the full screen: of about 330,000 compounds, about 4,100 (1.2%) were called active. Another 2% or so got no clear call; they are omitted. Many of the other results were omitted from the sample, so actives are more common in it than they were. Values without a mark were called inactive. Rule for the calls: active = max response of -50% or lower; inconclusive = between -30% and -50%; inactive = -30% or higher.
% is set by controls: 0 for no effect and ±100 for the full control effect.

The assay deals with Phosphatidylinositol 5-phosphate 4-kinase type-2 alpha (Homo sapiens) (UniProt P48426). Put plainly: qHTS for Inhibitors of phosphatidylinositol 5-phosphate 4-kinase (PI5P4K). Note: value at the top dose of about 77 µM. Particulars: PI5P4Kalpha enzyme, ADP-Glo luminescence, 60 min; stronger effect = lower value. Put shortly: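 Single end-point luminescence (ADP-Glo) quantified ADP from PI5P4Kalpha turnover; ATP 5 microM final, 1 h at RT, 0.1% CHAPS and 0.28 mM EGTA in HEPES pH 7.4.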
Sequence of Phosphatidylinositol 5-phosphate 4-kinase type-2 alpha (Homo sapiens) (P48426 whole entry, looked up): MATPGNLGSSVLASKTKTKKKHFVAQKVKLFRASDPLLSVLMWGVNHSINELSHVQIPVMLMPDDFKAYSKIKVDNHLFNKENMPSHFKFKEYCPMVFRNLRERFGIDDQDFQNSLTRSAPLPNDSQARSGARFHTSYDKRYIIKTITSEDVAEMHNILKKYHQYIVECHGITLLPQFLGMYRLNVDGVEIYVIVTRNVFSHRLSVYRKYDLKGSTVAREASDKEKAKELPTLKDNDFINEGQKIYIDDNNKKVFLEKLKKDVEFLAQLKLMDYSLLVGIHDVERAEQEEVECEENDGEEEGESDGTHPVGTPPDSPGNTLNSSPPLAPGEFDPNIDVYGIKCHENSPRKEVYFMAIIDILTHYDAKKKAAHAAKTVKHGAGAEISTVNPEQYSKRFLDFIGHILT
Background: Quantitative high-throughput screening tests each substance at several concentrations.
As for `CC(C)c1cccc(-c2csc(C(O)c3ccccc3)n2)c1` (centres undefined), the max response is 28.3%.

In the case of `COC(=O)[C@]12CCCCC=C1N(CCC1=CCCCC1)C(=O)[C@H](CC(=O)NCC1CCCCC1)C2`, the max response is 7.3%.

For the compound `O=C(Cc1ccc([N+](=O)[O-])cc1)NCCS(=O)(=O)N1CCN(c2ccccc2)CC1`, the max response is -2.51%.

Turning to `CNc1cnc(-c2cc(OC)c(OC)c(OC)c2)cn1`, the max response was 1.71%.

For `Cn1c(SCC(=O)Nc2ccc(Cl)cc2)nc(O)cc1=O`, the max response is -57.1% (active).

As for `O=c1[nH]c(N2CCOCC2)nc2ccccc12`, the max response is -4.73%.

Turning to `Cc1ccc(C(C[N+](=O)[O-])c2c(C)cc3ccccn23)cc1` (centres undefined), the max response was 3.11%.

As to `CCOC(=O)[C@]12CCCC=C1N(Cc1ccc3c(c1)OCO3)C(=O)[C@H](CC(=O)NCc1cccs1)C2`, the max response was 3.13%.

On to `Cc1cccc(C)c1-n1nnnc1C1(C)CCC(=O)N1CCOc1ccccc1` (centres undefined), for which the max response is 6.34%.

With `Cc1ccc([C@H]2C[C@H](O)[C@@H](n3cc(COC(=O)c4ccccc4)nn3)CN2CC2CCCCC2)cc1`, the max response is 19.2%.

As for `CCNC(=O)c1cc2c(c(-c3cccc(-c4cncnc4)c3)n1)[C@H](CCO)N(C(C)=O)C2`, the max response is 1.34%.

For the compound `NC(c1ccccc1)c1csc(NC(=O)Nc2cccc(C(F)(F)F)c2)n1` (centres undefined), the max response is -16.7%.

With `CCCCCn1nnnc1C1c2ccccc2C(=O)N1Cc1ccco1` (centres undefined), the max response is -0.242%.

In the case of `OC(c1ccc(Cl)c(F)c1)c1ncc(-c2ccccc2Cl)[nH]1` (centres undefined), the max response is 10.9%.

Consider `O=S(=O)(c1ccc(NC(=S)NN=C(C2CC2)C2CC2)cc1)N1CCOCC1`, for which the max response was -67.5% (active).

Turning to `Cc1ccc(N=Cc2c(O)cc(C)oc2=O)c(C)c1`, the max response is -7.86%.

For `Nc1nc(CSc2nnnn2-c2ccccc2)nc(Nc2ccccc2)n1`, the max response is 2.21%.

Regarding `CC(C)Oc1cc(F)ccc1-c1cc(C(=O)Nc2cccc(Cl)c2)[nH]n1`, the max response was 0.377%.

In the case of `COc1ccc(-c2cc(C(=O)Nc3ccccc3O)c3ccccc3n2)cc1`, the max response is -106% (active).

As for `COC(=O)c1ccc2nc(-c3ccc(OC)c(OC)c3)c(Cc3ccccc3)n2c1`, the max response is -1.07%.

Turning to `CC(C)Cn1cc(-c2cncc3nccn23)cn1`, the max response is 1.47%.

Regarding `Cc1ccc(NC(=O)Cn2sc3ccccc3c2=O)cc1`, the max response is -87% (active).

For the compound `Cc1ccc(-c2c(C)n([O-])c3c([n+]2=O)CCC3)cc1`, the max response was 0.293%.

Regarding `CC(=O)c1ccc(S(=O)(=O)N2CCC(Oc3ccc(-n4cnnn4)cc3)CC2)cc1`, the max response is -1.39%.
